Molecules are shown by their SMILES. The whole screen tested about 290,000 compounds, of which about 11,000 (3.8%) were called active. The entries come from a sample that favours actives as a whole. Unmarked numbers belong to inactive results.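 How the source made its calls: active means mean replicate inhibition above about 79%, with every replicate also reaching it (limit read from the data); inconclusive means only one of the two criteria met; inactive means mean below limit and not every replicate reaching it.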

The term inhibition denotes the relative decrease from the control value, in per cent.

Chain of FAD-linked sulfhydryl oxidase ALR (Homo sapiens) (P55789 whole entry, looked up): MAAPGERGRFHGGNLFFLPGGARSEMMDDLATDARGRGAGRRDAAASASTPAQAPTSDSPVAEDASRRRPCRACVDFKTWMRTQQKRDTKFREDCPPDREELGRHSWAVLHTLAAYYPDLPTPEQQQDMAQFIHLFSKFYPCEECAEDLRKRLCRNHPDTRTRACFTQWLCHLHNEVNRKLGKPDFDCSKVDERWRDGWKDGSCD

The experiment has as its target FAD-linked sulfhydryl oxidase ALR (Homo sapiens) (UniProt P55789). In words: inhibitors of human ALR sulfhydryl oxidase, primary screen, biochemical, H2O2 detection, HRP-luminol luminescence, single point (AID 485317). Conditions: purified ALR, DTT oxidation, hits give high values, concentration not given here.
Take `CC1CCCCN1C(=S)NCc1ccccc1` (stereo not given): the inhibition is -1.5%.
With `O=C(CN1C(=O)C2C3CCC(C3)C2C1=O)Oc1ccc2ccccc2c1` (stereo not given), the inhibition is -1.46%.
On to `CN1c2ccc(C=O)c3c(C=O)ccc(c23)N(C)C1(C)C`, for which the inhibition is 99.2% (active).
With `CC(=O)N1CCOc2ccc(S(=O)(=O)N3CCN(c4cccc(C(F)(F)F)c4)CC3)cc21` the figure was -1.95%; with `Cc1cccc(NC(=O)C2CCN(S(=O)(=O)c3cccc4cccnc34)CC2)c1`, 88.1% (active); with `COc1cc2ccccc2cc1C(=O)Nc1ccc(N2CCOCC2)cc1`, -0.59%.
On to `Cc1c(C(C)CCCO)oc(=O)c2c1Oc1c(C)c(C(C)C[C@@H](C)O)oc(=O)c1C2` (stereo not given in full), for which the inhibition is -3.12%.
For the compound `CC(C)Cc1nc(N2CCOCC2)c(C#N)c2c1CCC2`, the inhibition is -5.9%.
Consider `COc1ccc(C(=O)O)cc1S(=O)(=O)NC1CCN(Cc2ccccc2)CC1`, for which the inhibition was -0.811%.
Consider `CN(CC(=O)Nc1ccc(OC(F)F)cc1)S(=O)(=O)/C=C/c1ccccc1`, for which the inhibition is 0.776%.
Turning to `CN(C)S(=O)(=O)c1ccc(C(=O)NCC2(N3CCOCC3)CCCCC2)cc1`, the inhibition is -19.4%.
As for `NS(=O)(=O)c1ccc(CCNC(=O)CN2C(=O)c3ccccc3S2(=O)=O)cc1`, the inhibition was 20.2%.
`CCOc1ccccc1OCC(=O)Nc1ccccc1C(=O)NC1CC1`: the inhibition was 20.6%.
As for `NC(=O)C1CCN(C(=O)c2ccc3c(=O)n(Cc4cccc(Br)c4)c(=S)[nH]c3c2)CC1`, the figure is 1.47%; as for `CCCc1cc(=O)[nH]c(SCC(=O)Nc2ccc(S(=O)(=O)N3CCCC3)cc2)n1`, -1.58%.
Take `CCOC(=O)C1CCN(CC(=O)Nc2ccc(OC)c(S(=O)(=O)N3CCCCC3)c2)CC1`: the inhibition was -8.75%.
Consider `N#C/C(=C\c1ccc(N2CCOCC2)o1)C(=O)N1CCOCC1`, for which the inhibition is 83.6% (active).
On to `Cc1nnsc1C(=O)N/N=C/c1ccccc1Cl`, for which the inhibition was -1.47%.
`Cc1nc(SCc2ccc(F)cc2)c([N+](=O)[O-])[nH]1`: the inhibition was 1.42%.
With `COc1ccccc1C(=O)Nc1nc2nc(-c3ccccc3)cc(=O)n2[nH]1` the figure was 97.8% (active); with `O=C(CSc1ncn[nH]1)N/N=C/c1ccc(F)cc1`, -0.231%; with `COc1ccc(OCCCC(=O)Nc2cccc(S(=O)(=O)N3CCCCCC3)c2)cc1`, -4.87%.
Regarding `CCCSc1ccc([C@H]2N[C@@](Cc3ccccc3)(C(=O)OC)[C@H]3C(=O)N(C)C(=O)[C@@H]23)cc1`, the inhibition is 4.44%.
As for `CCCCn1c(N)c(N(CCC(C)C)C(=O)c2ccc(COc3ccccc3)o2)c(=O)[nH]c1=O`, the inhibition is 0.673%.
As for `CCN(CC)CCn1c2c(c(SCC(=O)Nc3ccc(C(C)C)cc3)nc1=O)CCC2`, the figure is -219%; as for `Cc1onc(C(=O)NN)c1-c1csc(COc2ccccc2)n1`, -2.47%; as for `CCOc1ccc(NC(=O)CN(C)C(=O)Cn2c(=O)cnc3ccccc32)cc1OCC`, -5.33%.
Consider `CC(OC(=O)c1ccc(S(=O)(=O)N2CCOCC2)cc1)c1ccccc1` (stereo not given), for which the inhibition is -21.1%.
With `CCCC(O)(c1ccc(OC)cc1)C(CN(C)C)c1ccccc1` (stereo not given), the inhibition was 98.6% (active).
Turning to `O=C(CSCc1ccccc1Cl)NNC(=O)c1ccccc1`, the inhibition is 99.6% (active).
As for `COc1ccc2c(c1)O/C(=C\c1ccccc1O)C2=O`, the inhibition was 0.703%.
`Cc1ccc2c(c1)C(O)(CC(=O)c1cccnc1)C(=O)N2` (stereo not given): the inhibition is -0.959%.
As for `CC(=O)Oc1cccc(N2C(=O)C3CC=C(Cl)CC3C2=O)c1` (stereo not given), the figure is -19%; as for `CC(=O)c1ccc(N2CCN(C(=O)CCc3ccccc3)CC2)cc1`, 16.1%.
As for `Cc1ccc(C(=O)Oc2coc(CSc3nnc(NC(=O)c4cccs4)s3)cc2=O)cc1C`, the figure is 0.72%; as for `Oc1ccc(/C=N/N(Cc2ccccc2)c2ccccc2)cc1`, 99.2% (active).
As to `COc1cccc(NC(=O)CC(c2ccc(OC(C)C)cc2)c2ccccc2OC)c1` (stereo not given), the inhibition was 1.22%.
For `Cc1ccn2c(=O)nc(SCC(=O)NCc3ccc4c(c3)OCO4)nc2c1`, the inhibition is -1.9%.
For `COc1cccc(NC(=O)C(Sc2nc3ccccc3c(=O)n2CC(C)C)c2ccccc2)c1` (stereo not given), the inhibition was -3.45%.
Regarding `O=C(CSc1ccc(-c2ccco2)nn1)Nc1cccc(F)c1`, the inhibition was -14%.
With `CC(=O)N/C(=C\c1ccccc1)C(=O)OC(C)C(=O)N(C)c1ccccc1` (stereo not given) the figure was 0.887%; with `Cc1cc(-c2cccs2)nc(-n2cccc2)n1`, 23.5%; with `N#Cc1cc([N+](=O)[O-])ccc1NC(=O)COC(=O)c1cnccn1`, -7.67%.
For `Cc1nn(C)cc1C(=O)NNC(=S)Nc1ccc(Cl)cc1`, the inhibition is 49.6%.
With `COc1ccc(CCC(=O)c2ccc(OC)cc2)cc1` the figure was -20.1%; with `Cc1csc(=NC(=O)c2ccccc2)n1CCO`, 99% (active); with `COc1cc(/C=N/NC(=O)c2cc(C)n(-c3ccc(F)cc3)c2C)cc(OC)c1O`, 64%.
With `N#Cc1ccc(OCC(=O)NC(=O)NC2CCS(=O)(=O)C2)cc1` (stereo not given) the figure was -0.0725%; with `COc1ccccc1N1CCC(N2CCN(CC(C)(C)C)C(CCO)C2)CC1` (stereo not given), 21.8%.
For `CCN(C(=O)CSc1ncnc2sccc12)c1c(N)n(Cc2ccccc2)c(=O)[nH]c1=O`, the inhibition was -0.954%.
Take `O=C(Nc1ccccc1Cl)Nn1cnnc1`: the inhibition is -11.5%.
Turning to `CC[C@@]12C(=O)N(c3ccccc3)C(=O)N1[C@H](c1ccc(Br)cc1)[C@@H]1C(=O)N(C(C)(C)C)C(=O)[C@@H]12`, the inhibition was -9.54%.
With `Cc1ccc(CNC(=O)CC(NC(=O)c2ccccc2)c2ccccc2)cc1` (stereo not given) the figure was 1.43%; with `O=C(COC(=O)c1cccc(Cl)c1)Nc1ccc2[nH]c(=O)[nH]c2c1`, -0.957%; with `CCN(CC(=O)Nc1ccc(NC(C)=O)cc1)C(=O)CSC(=S)N1CCCC1`, -0.0599%.
In the case of `Cc1nn(CC#N)c(=O)n1N(C)c1ncc(C(F)(F)F)cc1Cl`, the inhibition was 0.914%.
With `CCn1c(SCC(=O)Nc2ccc(OC)c(OC)c2)nnc1-c1c[nH]c2ccccc12`, the inhibition is -15.3%.
As for `O=C(Cc1ccccc1)Nc1ccc(C(=O)Nc2ccccc2C(=O)O)cc1`, the inhibition is 87.1% (active).
For the compound `O=C(Nc1ccc(F)cc1)N1CCCC(c2nc3c(nnn3Cc3ccccc3Cl)c(=O)[nH]2)C1` (stereo not given), the inhibition was -24.5%.
For `NS(=O)(=O)c1ccc(NC(=O)COC(=O)c2c3c(nc4ccccc24)/C(=C\c2ccc4c(c2)OCO4)CCC3)cc1`, the inhibition was -36%.
`CC1CCc2sc(C(=O)NCC(c3ccco3)N3CCCCC3)cc2C1` (stereo not given): the inhibition is -3.3%.
As to `Oc1cc(O)c2c(c1)OC(c1ccc(O)c(O)c1)C(O)C2` (stereo not given), the inhibition is 98.2% (active).
As for `O=C(NCCN1CCOCC1)c1cccc(S(=O)(=O)Nc2ccc(F)cc2)c1`, the inhibition is -5.52%.
For the compound `CCN(CC(=O)Nc1cccc(S(=O)(=O)N2CCCCC2)c1)Cc1ccccc1`, the inhibition is -23.2%.
With `Cc1ccc(NC(=O)CN(C)C(=O)c2ccc(Cl)c(S(=O)(=O)NCc3ccco3)c2)cc1` the figure was -3.45%.
Regarding `CCOc1cc(-c2nc3cc(C)ccn3c2NCC2CCCO2)ccc1O` (stereo not given), the inhibition was 99.6% (active).
In the case of `O=C1CCCCC1Sc1ccc(Cl)cc1[N+](=O)[O-]` (stereo not given), the inhibition was -27.8%.
`FC(F)(F)c1nc2ccccc2nc1N/N=C/c1ccc(Cl)cc1`: the inhibition is -14.4%.
Consider `CS(=O)(=O)N1CCN=C1SCc1ccc(F)cc1`, for which the inhibition is 98.4% (active).
For the compound `CC(C)(C)OC(=O)C[C@@H]1C/C=C\C[C@@H](CC(=O)N[C@H](CO)Cc2ccccc2)C(=O)NCCOC1=O`, the inhibition is 1.41%.
For `COc1ccc(C(CNC(=O)c2ccc(NS(=O)(=O)c3ccc(F)c(C)c3)cc2)N(C)C)cc1` (stereo not given), the inhibition was -5.64%.
For `Cc1ccc(OCc2n[nH]c(=S)n2-c2ccccc2)cc1`, the inhibition was 65.2%.
In the case of `Cc1nc(SCC(=O)c2ccccc2)c([N+](=O)[O-])[nH]1`, the inhibition is 97.8% (active).
With `Cc1cc(NC(=O)COC(=O)COc2ccc(Cl)cc2C)c([N+](=O)[O-])cc1C`, the inhibition was 89.5% (active).
As for `CCOc1ccc(-c2n[nH]c(=S)n2/N=C/c2cc3c(cc2[N+](=O)[O-])OCO3)cc1`, the figure is 84.2% (active); as for `O=C1CCCC(O)=C1N=Nc1ccc(S(=O)(=O)N2CCOCC2)cc1`, -10.4%; as for `Oc1ccc2nc(Cc3ccccc3)[nH]c2c1`, 98.6% (active).
In the case of `S=C(NCC1CCCO1)N1CCN(c2ccc(Cl)c(Cl)c2)CC1` (stereo not given), the inhibition is 0.527%.
Consider `COc1ccc(OC)c(NC(=O)COC(=O)Cc2ccsc2)c1`, for which the inhibition was -0.814%.
Turning to `O=C(COC(=O)c1ccc(O)cc1O)c1ccc2c(c1)OCCO2`, the inhibition was 9.5%.
Regarding `COc1cc(SC)ccc1C(=O)NNC(=O)C1COc2ccccc2O1` (stereo not given), the inhibition is 0.292%.
Take `CCOc1ccccc1NC(=O)C1CCC(CNc2c(N3CCOCC3)c(=O)c2=O)CC1` (stereo not given): the inhibition was -8.1%.
For the compound `O=C(/C=C/c1ccc(F)cc1)NC(=S)NNC(=O)c1cccnc1`, the inhibition is 91.2% (active).
For `COCCn1c(C)cc(C(=O)CN2c3cccc4cccc(c34)S2(=O)=O)c1C`, the inhibition was -28.9%.
As for `COCCNC(=S)N(CCc1c(C)[nH]c2ccc(C)cc12)Cc1cccnc1`, the figure is 90.7% (active); as for `CCOC(=O)/C=C/c1ccc(C(F)(F)F)cc1S(=O)(=O)NC(C)(C)C`, 20.8%.
With `Nc1scc(-c2ccncc2)c1Cl` the figure was 98.8% (active).
In the case of `S=c1[nH]nc(-c2ccco2)n1/N=C/c1ccc(Br)s1`, the inhibition is 68.5%.
As for `Cc1ccc(N2C(=O)N3[C@@H]4c5ccccc5OC[C@@H]4[C@@H](c4ccccc4)[C@@]3(C)C2=O)cc1`, the inhibition was 3%.
For the compound `O=C(COC(=O)c1cc(S(=O)(=O)N2CCOCC2)ccc1Cl)NCCc1ccccc1`, the inhibition is -0.788%.

The record behind these values is PubChem BioAssay AID485317 (Broad Institute, 2010).
